Results on 100 molecules are retold here after PubChem BioAssay AID932 (The Scripps Research Institute Molecular Screening Center, 2007).

The campaign covered roughly 200,000 compounds. About 5,100 (2.5%) were called active. The sample holds actives, similar compounds and a random draw of the others, so the mix is not that of the screen.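 The calls were made as follows: active = activation above the screen-wide mean activation plus 3 SD (cut at about 130% in these data); inactive = the rest.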

The nature of the experiment: STAT1 signaling activators, primary screen, cell-based, HTS, luciferase reporter (AID 932).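 Also: raw ratio to IFN-gamma control signal so 100% means no change and 0% no light.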 The conditions noted are these: NIH 3T3 STAT1-luciferase reporter, IFN-gamma, luminescence; at 5.5 µM; hits give high values; 100% = IFN-gamma alone, no compound. On the technique in general: Reporter assays use an easily measured gene product as a stand-in for the process of interest.
Consider `CC(=O)c1sc(N/N=C\c2ccc(C)cc2)nc1C`, for which the activation (% of control) was 166% (active).
The result for `O=C1NC(c2cccc(Cl)c2)Nc2ccccc21` (stereo not given) reads 107% (inactive); that for `COC(=O)c1ccccc1SC1CC(=O)N(c2cccc(C)c2)C1=O` (stereo not given), 94.5% (inactive); that for `O=C(NCc1ccccn1)c1cc(Br)ccc1Cl`, 104% (inactive).
As to `O=C(N/N=C/C=C/c1ccco1)c1cccs1`, the activation (% of control) is 127% (inactive).
The same measure for `O=C(Nc1ccc2oc(-c3ccccc3F)nc2c1)c1ccco1`: 170% (active).
For `CN(C)c1ccc2c(=O)[nH][nH]c(=O)c2c1`, the activation (% of control) was 103% (inactive).
The same measure for `O=C(NCc1cccs1)c1cc(-c2ccccn2)nc2ccc(Br)cc12`: 106% (inactive).
Take `Cc1nnc(NC(=O)/C=C/c2ccco2)s1`: the activation (% of control) was 105% (inactive).
For the molecule `Cc1ccc(-n2c(SCC(=O)N3c4ccccc4Sc4ccccc43)nnc2-c2ccncc2)cc1`, the activation (% of control) was 109% (inactive).
On to `O=S(=O)(c1cccc(C(F)(F)F)c1)N1CCN(c2cnccn2)CC1`, for which the activation (% of control) is 108% (inactive).
Take `CCOc1ccc(C(=O)NC2CCN(CC(=O)NCc3cccs3)CC2)cc1`: the activation (% of control) is 105% (inactive).
The result for `O=C1COc2ccc(C(=O)COC(=O)c3cccnc3Cl)cc2N1` reads 109% (inactive).
The same measure for `COC(=O)N/N=C/c1ccc(/C=N/NC(=O)OC)cc1`: 103% (inactive); for `CCOC(=O)/C(C#N)=C/c1ccc(N2CCCCC2)cc1`: 155% (active); for `Cc1ccnc(NC(=O)c2ccc(Cl)c([N+](=O)[O-])c2)c1`: 95.8% (inactive).
The same measure for `Cc1nc2ccc(C(=O)O)cc2[nH]1`: 96.9% (inactive); for `Cc1cc(C2=NNC(=Nc3ccc(S(=O)(=O)N4CCOCC4)cc3)SC2)c(C)n1CC1CCCO1` (stereo not given): 99.8% (inactive); for `Cc1ccc(C(=O)COc2cccc(NC(=O)c3ccco3)c2)cc1`: 93.6% (inactive).
In the case of `CCOC(=O)C1CCCN(C(=O)COc2ccc(N(C)S(=O)(=O)c3ccc(C)cc3)cc2)C1` (stereo not given), the activation (% of control) is 102% (inactive).
The same measure for `CC(=O)Nc1ccc(S(=O)(=O)Oc2ccc(/C=N/N=C3/NC(=O)C(CC(=O)O)S3)cc2)cc1` (stereo not given): 97.8% (inactive); for `CCCCN1C(=O)CCC(C(=O)O)C1c1ccc(OC)cc1` (stereo not given): 107% (inactive); for `COc1ccc(/C(N)=N/OC(=O)CCCc2ccccc2)cc1`: 108% (inactive).
The same measure for `CCCNC(=O)c1c(Cl)cnn1-c1ccc(C)cc1`: 142% (active); for `CCOc1cccc(-n2nnnc2-c2ccc(OC)cc2)c1`: 93.4% (inactive).
The same measure for `O=C(Nn1c(-c2ccccc2)nc2ccccc2c1=O)c1ccc([N+](=O)[O-])cc1`: 95.4% (inactive).
As to `C/C(=N\NC(=O)OC(C)(C)C)c1ccc[nH]1`, the activation (% of control) was 130% (active).
Take `COc1ccccc1C(=O)CSc1cccc[n+]1[O-]`: the activation (% of control) was 105% (inactive).
In the case of `CN(c1ccc(C(=O)NCCC2=CCCCC2)cc1)S(C)(=O)=O`, the activation (% of control) is 158% (active).
The result for `N/C(=N\OC(=O)N1c2ccccc2Sc2ccccc21)c1ccc(Br)cc1` reads 92.7% (inactive); that for `CC(OC(=O)CNS(=O)(=O)/C=C/c1ccccc1)C(=O)Nc1ccc(S(=O)(=O)N2CCCC2)cc1` (stereo not given), 89% (inactive); that for `COC(=O)c1c(C)[nH]c(C(=O)/C=C/c2ccc(Cl)cc2)c1C`, 98.9% (inactive).
Turning to `CCCn1nc(C(=O)N2CCCc3ccccc32)c2ccccc2c1=O`, the activation (% of control) was 97.4% (inactive).
The same measure for `CCOc1ccc(NC(=O)NNC(=O)c2ccc(Cl)cc2Cl)cc1`: 97.2% (inactive).
The result for `CCNc1nc(NC(C)C)nc(N2CC(=O)N(CC(=O)OCC)C2=N)n1` reads 93.2% (inactive); that for `O=C(NC1CC1)c1cccc(Br)c1`, 98.5% (inactive).
As to `Cc1ccc(NC(=S)NC(=O)c2ccc(-c3ccccc3)cc2)c(C)c1`, the activation (% of control) is 92% (inactive).
The same measure for `C/C(=N\Nc1ncc(Cl)cc1Cl)c1cccs1`: 143% (active); for `COc1cccc2sc(Nc3nc(C)c(C(C)=O)s3)nc12`: 112% (inactive); for `CN(C(=O)c1ccno1)c1nnc(-c2cccnc2)s1`: 102% (inactive).
The same measure for `CCCCCC(=O)Nc1ccc(-c2cn3cccnc3n2)cc1`: 103% (inactive); for `Cc1ccc(-c2csc(NC(=O)Cc3cccs3)n2)cc1C`: 111% (inactive); for `O=C(NCCN1C(=O)S/C(=C\c2cccnc2)C1=O)c1cccc(OC(F)F)c1`: 101% (inactive).
The same measure for `O=C(O)Cc1ccc(NC(=O)c2cccs2)cc1`: 89.8% (inactive); for `COc1ccc2nc(NC(=O)c3ccc(Br)s3)sc2c1`: 158% (active); for `Cc1ccc(-c2csc(NC(=O)c3cnccn3)n2)cc1C`: 105% (inactive).
In the case of `O=C(OCc1ccc([N+](=O)[O-])cc1)c1ccccn1`, the activation (% of control) is 95.9% (inactive).
The result for `CSCC(NS(=O)(=O)c1ccc(C)cc1)C(=O)O` (stereo not given) reads 105% (inactive); that for `CC(C)(C)C(=O)c1cnc(Nc2ccccc2)s1`, 156% (active).
For `COc1ccc(C2COC(=O)C2=N)c(NC(=O)c2ccccc2)c1` (stereo not given), the activation (% of control) was 107% (inactive).
As for `CN(C)S(=O)(=O)c1ccc(N2CCCC2=O)c([N+](=O)[O-])c1`, the activation (% of control) was 108% (inactive).
Regarding `COc1ccc2c(c1)CCc1c(C(=O)N3CCc4ccccc4C3)noc1-2`, the activation (% of control) was 96.8% (inactive).
The result for `CCCN(C(=O)CSc1nnnn1C)c1c(N)n(Cc2ccccc2)c(=O)[nH]c1=O` reads 101% (inactive).
The result for `COc1ccccc1Oc1nc(-c2cccnc2)nc2ccccc12` reads 102% (inactive); that for `COc1ccc(C)cc1NC(=O)CSc1nnc(CC(=O)Nc2ccccc2F)n1C`, 92.1% (inactive); that for `COc1ccc(Cc2nnc(NC(=O)c3cc(OC)c(OC)c(OC)c3)s2)cc1OC`, 89.1% (inactive).
The same measure for `O=C(Cc1csc(Nc2nc(=S)[nH]c3ccccc23)n1)NCCCN1CCN(c2cccc(Cl)c2)CC1`: 90.9% (inactive); for `CCOC(=O)c1ccc2c(c1)nc(SCC(=O)NC(C)C)n2CC`: 103% (inactive); for `CCc1nnc(NC(=O)c2cccs2)s1`: 134% (active).
As for `Cc1ccc(C(=O)Nc2cccc3ncccc23)cc1[N+](=O)[O-]`, the activation (% of control) is 106% (inactive).
Take `Cc1ccc(NC(=O)O/N=C/c2cccc([N+](=O)[O-])c2)cc1`: the activation (% of control) was 113% (inactive).
The result for `Cc1ccc(NC(=S)NC(=O)c2ccc(-c3ccccc3)cc2)cc1` reads 98.2% (inactive).
For the molecule `O=C(NC(=S)Nc1cccc(-c2ccc(CO)o2)c1)c1cccs1`, the activation (% of control) was 93.4% (inactive).
As for `CCOC(=O)C1CCN(c2ccc(C(=O)O)cc2[N+](=O)[O-])CC1`, the activation (% of control) is 98.3% (inactive).
The same measure for `CC(C)C(c1nnnn1C(C)(C)C)N1CCN(Cc2cccnc2)CC1` (stereo not given): 98.8% (inactive); for `C=CCN(c1ccc(Cl)cc1)S(=O)(=O)c1cccc(C(=O)OCC(=O)N(C)C)c1`: 97.2% (inactive).
The result for `CC(=O)c1cccc(NC(=O)[C@@H](NC(N)=O)C(C)C)c1` reads 98.5% (inactive); that for `CCCn1c(SCC(=O)Nc2ccc(C)c(S(=O)(=O)N3CCOCC3)c2)n[nH]c1=O`, 90.6% (inactive); that for `CCOc1ccc2nc(/N=C/c3nc(-c4ccccc4)oc3O)sc2c1`, 104% (inactive).
The result for `CC1CN/C(=C\C(=O)c2ccc(Br)cc2)C(=O)N1` (stereo not given) reads 172% (active); that for `COc1ccc(C(=O)Nc2nc(-c3ccc(S(=O)(=O)N4CCOCC4)cc3)cs2)cc1`, 85.1% (inactive).
As to `COc1ccc(/C=N/S(=O)(=O)c2ccccc2)cc1OC`, the activation (% of control) is 107% (inactive).
The same measure for `COc1ccc(C2CC(c3cccs3)=NN2c2ccccc2)cc1` (stereo not given): 93.2% (inactive); for `O=C(NCc1ccccn1)Nc1ccc(F)cc1`: 108% (inactive).
As to `Cc1nc2ccccn2c1C(=O)NN=C1CCN(C)CC1`, the activation (% of control) was 96.3% (inactive).
The same measure for `c1ccc2[nH]c(-c3nc4ccccc4[nH]3)nc2c1`: 146% (active).
Consider `Cc1ccc(S(=O)(=O)N2CCC(C(=O)NCC3CCCO3)CC2)cc1` (stereo not given), for which the activation (% of control) was 99.9% (inactive).
The same measure for `CN(CC(=O)NCCc1ccccc1)S(=O)(=O)c1cnc[nH]1`: 95.9% (inactive); for `S=C(Nc1ccc(Br)cc1Cl)NC1CCN(Cc2ccccc2)CC1`: 100% (inactive); for `c1ccc2cc3c(NCCN4CCOCC4)ccnc3cc2c1`: 137% (active).
The result for `CCS(=O)(=O)Nc1cccc(-c2cc(-c3ccccc3)c3cc(C)ccc3n2)c1` reads 96.5% (inactive); that for `COc1ccc2oc(-c3cccc(NC(=O)CSc4ccc(Cl)cc4)c3)nc2c1`, 163% (active).
In the case of `CCOn1c(=O)c(=O)n(O)c2ccccc21`, the activation (% of control) is 95.6% (inactive).
Turning to `O=C(c1cnn(-c2ccc(Cl)cc2)c1)c1ccccc1O`, the activation (% of control) was 137% (active).
Turning to `CC(C)C(=O)Nc1cccc(C(=O)Nc2ccc3c(c2)OCO3)c1`, the activation (% of control) is 120% (inactive).
The result for `CCOc1cc(NC(=S)NCc2ccco2)c(OCC)cc1NC(=O)c1ccco1` reads 94.2% (inactive); that for `COc1ccc(/C(N)=N/OC(=O)Cc2ccccc2)cc1`, 142% (active).
The same measure for `COc1cc(-c2nc(-c3ccncc3)no2)cc(OC)c1OC`: 97.3% (inactive); for `Cc1cccc(N2CCN(S(=O)(=O)c3ccc4[nH]c(=O)c(=O)[nH]c4c3)CC2C)c1` (stereo not given): 99.2% (inactive).
Take `COc1ccc(C2Nc3ccccc3C(=O)N2Cc2ccccc2)cc1Cn1nnc2ccccc21` (stereo not given): the activation (% of control) is 101% (inactive).
The result for `O=C(Nc1nnc(CCc2ccccc2)s1)C1CCCO1` (stereo not given) reads 109% (inactive); that for `c1ccc(CSc2nnc(-c3ccco3)n2Cc2ccccc2)cc1`, 144% (active).
The result for `CCOC(=O)N1CCN(Cc2nc(Cc3cccc(C(F)(F)F)c3)no2)CC1` reads 97.5% (inactive); that for `Cn1cc(/C=C/c2nc3ccccc3c(=O)n2-c2cccc([N+](=O)[O-])c2)c2ccccc21`, 85.4% (inactive).
The same measure for `CCNC(=S)N1CCC(c2nc3cc(C)c(C)cc3[nH]2)CC1`: 96.7% (inactive).
As to `O=C(c1cnn2ccccc12)N1CCc2ccccc21`, the activation (% of control) was 136% (active).
The result for `O=c1cc(CO)oc(C(Nc2cccc(C(F)(F)F)c2)c2ccccn2)c1O` (stereo not given) reads 99.4% (inactive); that for `Cc1ccc(OCc2nnc(SC3CCc4ccccc4C3=O)n2C)cc1` (stereo not given), 105% (inactive); that for `COc1cc(SC)ccc1C(=O)Nc1nc(C)cs1`, 12.9% (inactive).
Take `O=C(Nc1ccc2nc3n(c(=O)c2c1)CCCCC3)c1ccccc1Cl`: the activation (% of control) was 101% (inactive).
